# ID4 SMM – binders of human ID4 protein, primary screen, biochemical, small molecule microarray, single point; calls only; Flag-ID4 binding, fluorescence F/B; 31,000 compounds, 1.2% hits; AID 624137, 2012; call rule not given here;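 note: a binder raises fluorescence above local background on the spot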
# Target sequence (P47928 whole entry, looked up): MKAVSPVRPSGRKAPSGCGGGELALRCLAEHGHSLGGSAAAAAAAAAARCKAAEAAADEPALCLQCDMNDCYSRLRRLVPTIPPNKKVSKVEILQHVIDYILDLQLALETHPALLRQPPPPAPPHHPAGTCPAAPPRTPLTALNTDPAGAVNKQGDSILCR
# Calls only; – = inactive; + = active, no number. Many of the other results were omitted from the sample, so hits are more common in it than they were.
SMILES,ID4 SMM
CC[C@H]1C(=O)CC2C3CCC4C[C@@H](O)[C@]5(O)C[C@]4(CO5)C3CC[C@@]21C (stereo not given in full),–
N#Cc1ccccc1OCCCn1cnc2ccccc21,–
C[C@H]1CN([C@@H](C)CO)C(=O)c2cc(-c3ccncc3)cnc2O[C@@H]1CN(C)C,+
CNC[C@@H]1Oc2ncc(-c3ccc(OC)cc3)cc2C(=O)N([C@H](C)CO)C[C@@H]1C,–
COc1ccccc1CCNC(=O)c1cc(-c2cccs2)nc2ccccc12,–
COc1ccc(OC)c(S(=O)(=O)N(C)CC(=O)Nc2ccccc2F)c1,–
CC(C)(CO)NCc1ccc(-c2ccccc2)o1,–
O=C(O)CCCCCCC(=O)Nc1ccc(C2CC(CSc3nc(-c4ccccc4)c(-c4ccccc4)o3)OC(c3ccccc3)O2)cc1 (stereo not given),+
C[C@@H]1CN([C@@H](C)CO)C(=O)c2cc(-c3cccc(C(=O)N(C)C)c3)cnc2O[C@@H]1CN(C)C,–
Nc1cc(=O)[nH]c(SCC(=O)Nc2ccc(F)cc2)n1,–
CCn1nccc1C(=O)Nc1nc2ccccc2n1CCN1CCCCC1,–
CC(C)c1nnc(NC(=O)CC(NC(=O)c2ccccc2)c2ccccc2)s1 (stereo not given),–
